This is part of a sample that, as a whole, favours compounds with a hit. Of some 83,000 tested, about 20% had one in any assay.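 Note: values are percent growth. 100 is the growth of untreated cells, values between 100 and 0 indicate rising inhibition; between -100 and 0 indicates cell death.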 The source made the active and inactive calls. The calls were made as follows: active = growth percent below 10; inactive = the rest.
Experiments:
Experiment in all cases: NCI-60 one-dose screen, 48 h (100 = growth as untreated, 0 = no growth, -100 = all killed)
Conditions in all cases: 10 µM unless noted
NCI-H23 lung = tested on: NCI-H23 lung
NCI-H226 lung = tested on: NCI-H226 lung
NCI-H322M lung = tested on: NCI-H322M lung
HOP-62 NSCLC = tested on: HOP-62 NSCLC
NCI-H460 lung = tested on: NCI-H460 lung
HOP-92 NSCLC = tested on: HOP-92 NSCLC
NCI-H522 lung = tested on: NCI-H522 lung
A549/ATCC NSCLC = tested on: A549/ATCC NSCLC
786-0 renal = tested on: 786-0 renal
COLO 205 colon = tested on: COLO 205 colon

Measured: growth

C=C(CC(=O)OC)C(C)=O
inactive: NCI-H23 lung 105% | NCI-H226 lung 104% | NCI-H322M lung 119% | HOP-62 NSCLC 98.7% | NCI-H460 lung 111% | HOP-92 NSCLC 112% | NCI-H522 lung 101% | A549/ATCC NSCLC 114% | 786-0 renal 106% | COLO 205 colon 116%

O=C(N/N=C/c1ccc([N+](=O)[O-])cc1)c1ccc(Br)o1
inactive: NCI-H23 lung 95.5% | NCI-H226 lung 100% | NCI-H322M lung 129% | HOP-62 NSCLC 119% | NCI-H460 lung 105% | HOP-92 NSCLC 101% | NCI-H522 lung 88.5% | 786-0 renal 91.7% | COLO 205 colon 116%

O=C(Nc1cccc2cccnc12)c1cc(C(=O)c2ccc(Cl)cc2)n2ccc(-c3ccncc3)cc12
inactive: NCI-H23 lung 102% | NCI-H226 lung 91% | NCI-H322M lung 95.7% | HOP-62 NSCLC 88.3% | NCI-H460 lung 98% | HOP-92 NSCLC 83.9% | NCI-H522 lung 88.8% | 786-0 renal 103% | COLO 205 colon 111%

CN(Cc1cccc(C(F)(F)F)c1)C(=O)[C@@H](CC(=O)N1CCC(N2CCCCC2)CC1)N1C(=O)[C@@H](N2C(=O)OC[C@@H]2c2ccccc2)[C@H]1/C=C/c1ccccc1
inactive: NCI-H23 lung 93.9% | NCI-H226 lung 85.1% | NCI-H322M lung 93.5% | HOP-62 NSCLC 81.2% | NCI-H460 lung 89% | HOP-92 NSCLC 58.7% | NCI-H522 lung 96.1% | 786-0 renal 75.4% | COLO 205 colon 72.2%

CC(C)c1ccc(/C=N/N=C(N)N)cc1
inactive: NCI-H23 lung 80.7% | NCI-H226 lung 93.2% | NCI-H322M lung 106% | HOP-62 NSCLC 84.3% | NCI-H460 lung 91.1% | HOP-92 NSCLC 24.1% | NCI-H522 lung 66.7% | 786-0 renal 93.4% | COLO 205 colon 59.8%

CCN(CC)CCSC(=O)C(O)(c1ccccc1)C1CCCC1 (configuration not stated)
inactive: NCI-H23 lung 99.4% | NCI-H226 lung 93.1% | NCI-H322M lung 118% | HOP-62 NSCLC 111% | NCI-H460 lung 115% | HOP-92 NSCLC 77% | NCI-H522 lung 86.7% | 786-0 renal 169% | COLO 205 colon 144%

O=C(NCCO)c1cccnc1
inactive: NCI-H23 lung 102% | NCI-H226 lung 92.7% | NCI-H322M lung 95.9% | HOP-62 NSCLC 91.9% | NCI-H460 lung 98.9% | HOP-92 NSCLC 82.7% | NCI-H522 lung 73% | 786-0 renal 97% | COLO 205 colon 105%

Cc1c(Cn2cc(COc3ccc(Br)cc3)nn2)c(C)c(Cn2cc(COc3ccc(Br)cc3)nn2)c(C)c1Cn1cc(COc2ccc(Br)cc2)nn1
active: NCI-H522 lung -30.4%
inactive: NCI-H23 lung 98.7% | NCI-H226 lung 88.2% | NCI-H322M lung 108% | HOP-62 NSCLC 84% | NCI-H460 lung 102% | HOP-92 NSCLC 93.7% | 786-0 renal 95.2% | COLO 205 colon 84.6%

O=C1COCCN1c1ccc(NCc2cn(Cc3ccc(F)cc3)c3ccccc23)cc1
inactive: NCI-H23 lung 58.9% | NCI-H322M lung 87.3% | HOP-62 NSCLC 62.5% | NCI-H460 lung 15.4% | HOP-92 NSCLC 68.2% | NCI-H522 lung 58.1% | 786-0 renal 67.1%
active: NCI-H226 lung -56.5% | COLO 205 colon 5.22%

c1cc2ccc1CNCCN1CCNCc3ccc(cc3)Oc3ccc(cc3)CNCCN(CCNCc3ccc(cc3)O2)CCNCc2ccc(cc2)Oc2ccc(cc2)CNCC1
active: NCI-H23 lung -79.3% | NCI-H226 lung -56.6% | NCI-H322M lung -28.5% | HOP-62 NSCLC -78.2% | NCI-H460 lung -66.3% | HOP-92 NSCLC -92.2% | NCI-H522 lung -84.3% | COLO 205 colon -86.8%
inactive: 786-0 renal 66.2%

CCCCCC1CCCCN1C(=O)OCCCC (configuration not stated)
inactive: NCI-H23 lung 62% | NCI-H226 lung 87.5% | NCI-H322M lung 103% | HOP-62 NSCLC 122% | NCI-H460 lung 99.9% | HOP-92 NSCLC 113% | NCI-H522 lung 32% | 786-0 renal 104% | COLO 205 colon 111%

Cc1nc(-c2ccccc2)sc1CC#N
inactive: NCI-H23 lung 106% | NCI-H226 lung 93.1% | NCI-H322M lung 101% | HOP-62 NSCLC 102% | NCI-H460 lung 103% | HOP-92 NSCLC 99.2% | NCI-H522 lung 94.6% | 786-0 renal 104% | COLO 205 colon 122%

O=C(N[C@@H]1CCCc2ccccc21)[C@H](CCC(=O)N1CCN(C2CCCCC2)CC1)N1C(=O)[C@@H](N2C(=O)OC[C@@H]2c2ccccc2)[C@H]1/C=C/c1ccccc1
active: HOP-92 NSCLC 2.75%
inactive: NCI-H23 lung 57.7% | NCI-H226 lung 64.4% | NCI-H322M lung 34.6% | HOP-62 NSCLC 61.3% | NCI-H460 lung 29.4% | NCI-H522 lung 52.3% | 786-0 renal 42.1% | COLO 205 colon 34.4%

CC1(C(=O)O)CCC(N)(C(=O)O)C1(C)C (configuration not stated)
inactive: NCI-H23 lung 113% | NCI-H226 lung 108% | NCI-H322M lung 108% | HOP-62 NSCLC 99.5% | NCI-H460 lung 117% | HOP-92 NSCLC 89.4% | NCI-H522 lung 97.1% | 786-0 renal 109%

C#C[C@]1(O)CC[C@H]2[C@@H]3CC=C4c5nc(Nc6ccc(OC)cc6OC)sc5CC[C@]4(C)[C@H]3CC[C@@]21C
active: HOP-62 NSCLC -11.5% | 786-0 renal -54.7% | COLO 205 colon -43.2%
inactive: NCI-H23 lung 34.6% | NCI-H226 lung 24.2% | NCI-H322M lung 37% | NCI-H460 lung 12.4% | HOP-92 NSCLC 10.4% | NCI-H522 lung 23%

Nn1c(Nc2ccc(S(=O)(=O)Nc3ncccn3)cc2)nnc(/C=C/c2c(O)ccc3ccccc23)c1=O
inactive: NCI-H23 lung 88.9% | NCI-H226 lung 78.8% | NCI-H322M lung 90% | HOP-62 NSCLC 81.8% | NCI-H460 lung 88.4% | HOP-92 NSCLC 83.3% | NCI-H522 lung 98.1% | 786-0 renal 111% | COLO 205 colon 103%

Cc1ccc(Cn2c(O)c(N=NC(=O)c3ccc(S(N)(=O)=O)cc3)c3ccccc32)cc1
inactive: NCI-H23 lung 101% | NCI-H226 lung 93.9% | NCI-H322M lung 99.1% | HOP-62 NSCLC 106% | NCI-H460 lung 104% | HOP-92 NSCLC 106% | NCI-H522 lung 97.3% | 786-0 renal 105% | COLO 205 colon 115%

CSc1nc2c(c(=O)n1C)C1(C(=O)N(Cc3ccccc3)c3ccccc31)c1c(nc(SC)n(C)c1=O)N2
inactive: NCI-H23 lung 92.9% | NCI-H226 lung 74.3% | NCI-H322M lung 95.5% | HOP-62 NSCLC 84% | NCI-H460 lung 87.2% | HOP-92 NSCLC 93.2% | NCI-H522 lung 73.9% | 786-0 renal 113% | COLO 205 colon 105%

CCC(Br)(CC)C(=O)c1ccc(OCC(=O)O)c(Cl)c1Cl
inactive: NCI-H23 lung 103% | NCI-H226 lung 87.4% | NCI-H322M lung 112% | HOP-62 NSCLC 119% | NCI-H460 lung 96% | HOP-92 NSCLC 102% | NCI-H522 lung 82.1% | 786-0 renal 117% | COLO 205 colon 108%

COc1cc(NN=C(c2ccc(O)cc2)c2ccc(O)cc2)c([N+](=O)[O-])cc1[N+](=O)[O-]
inactive: NCI-H226 lung 110% | NCI-H322M lung 94.3% | HOP-92 NSCLC 70.2% | COLO 205 colon 12.7%
active: NCI-H23 lung 5.6% | HOP-62 NSCLC -1.66% | NCI-H460 lung 1.73% | NCI-H522 lung -49.9% | 786-0 renal -29.5%

CC1(C)C(=NO)C(C)(C)C1=NO
inactive: NCI-H23 lung 111% | NCI-H226 lung 103% | NCI-H322M lung 99.6% | HOP-62 NSCLC 117% | NCI-H460 lung 105% | HOP-92 NSCLC 88.7% | NCI-H522 lung 94.1% | 786-0 renal 110% | COLO 205 colon 116%

COc1ccc2nc3cc(Cl)ccc3c(Nc3ccc(O)c(CN4CCCC4)c3)c2c1
inactive: NCI-H23 lung 47.3% | NCI-H226 lung 97.5% | HOP-62 NSCLC 26.9% | HOP-92 NSCLC 31.9%
active: NCI-H322M lung 7.91% | NCI-H460 lung -27.4% | NCI-H522 lung -40.7% | 786-0 renal -21.8% | COLO 205 colon -19.8%

COc1cc(C)cc2oc3oc(=O)c(-c4nc5ccccc5s4)cc3c(=O)c12
inactive: NCI-H23 lung 96.9% | NCI-H226 lung 87.5% | NCI-H322M lung 90% | HOP-62 NSCLC 91.6% | NCI-H460 lung 84.1% | NCI-H522 lung 95.7% | A549/ATCC NSCLC 109% | 786-0 renal 105%

COc1cc(NCc2cn(-c3ccc(C(=O)O)cc3)nc2-c2ccc(C(=O)O)cc2)cc(OC)c1OC
inactive: NCI-H23 lung 107% | NCI-H226 lung 99.3% | NCI-H322M lung 93.9% | HOP-62 NSCLC 98.6% | NCI-H460 lung 99.9% | HOP-92 NSCLC 68.1% | NCI-H522 lung 101% | 786-0 renal 90.8% | COLO 205 colon 108%

CO[C@H]1CC[C@@]2(C)C(=CC[C@H]3[C@@H]4C[C@H](O)C[C@@]4(C)CC[C@@H]32)C1
inactive: NCI-H23 lung 67.8% | NCI-H226 lung 82.4% | NCI-H322M lung 91.3% | HOP-62 NSCLC 62.4% | NCI-H460 lung 42.9% | HOP-92 NSCLC 35.6% | NCI-H522 lung 71.6% | 786-0 renal 61.5% | COLO 205 colon 61.5%

C=C(C)[C@@H]1CC[C@]2(C(=O)OC)CC[C@]3(C)[C@H](CC[C@@H]4[C@@]5(C)CC/C(=N\OCCC(=NCCC#N)NOCCC#N)C(C)(C)[C@@H]5CC[C@]43C)[C@@H]12
inactive: NCI-H23 lung 21.8% [100 µM] | NCI-H322M lung 46.1% [100 µM] | HOP-62 NSCLC 32.5% [100 µM] | NCI-H522 lung 13.4% [100 µM] | COLO 205 colon 17.6% [100 µM]
active: NCI-H226 lung 2.42% [100 µM] | NCI-H460 lung 4.22% [100 µM] | HOP-92 NSCLC -15% [100 µM] | 786-0 renal -11.5% [100 µM]

CC1(C)OC2[C@@H](CNC(=O)NC(=O)NC(=O)CI)O[C@@H](n3cnc4c(NC(=O)Nc5ccccc5)ncnc43)[C@H]2O1 (some centres not stated)
inactive: NCI-H23 lung 57.7% | NCI-H226 lung 97.1% | NCI-H322M lung 103% | HOP-62 NSCLC 78% | NCI-H460 lung 93.1% | COLO 205 colon 51.7%
active: HOP-92 NSCLC -63.2% | NCI-H522 lung -76% | 786-0 renal -77.9%

Reference: PubChem BioAssay (NCI)
